Shown are actives, neighbours in structure and some others; about 2.3% of the full set was active somewhere.
697 NFkB inh = inhibitors of PMA/ionomycin-induced NF-kB reporter, 697 cells, primary screen, B-cell NF-kB inhibitor project, cell-based, luminescence, uHTS; 0.33% of 330,000 active; AID 435022, 2010; 697 B-cell NF-kB luciferase reporter, 16 h; inhibition, % at 4 µM; in the data active means inhibition above about 35%
Gli-Sufu block = Gli-Sufu pathway antagonists, primary screen, luciferase luminescence, Sufu-KO-LIGHT cells, uHTS; 0.74% of 340,000 active; inhibition, % at 5 µM; Sufu-KO-LIGHT fibroblasts, Gli luciferase reporter luminescence;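 active means inhibition above about 55%, limit read from the data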
TAG inh = inhibitors of triacylglycerol accumulation, primary screen, cell-based, uHTS, fluorescence, H9c2; H9c2 cells, Nile Red lipid (TAG) fluorescence; cells loaded with 200 µM oleic acid; inhibition, % at 12.5 µM; 0.66% of 230,000 active; AID 651582, 2012;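 active means pattern-corrected inhibition of lipid staining of at least 50% with the nuclear-stain viability signal not falling by more than 50%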
Jurkat NFkB inh = inhibitors of induced NF-kB luciferase reporter, primary screen, TCR NF-kB activation inhibitor project, cell-based, luminescence, uHTS; 0.53% of 330,000 active; Jurkat, PMA/ionomycin-induced NF-kB luciferase reporter; inhibition, % at 4 µM; AID 435003, 2010; in the data active means inhibition above about 50%
aSyn 5UTR inh = MLPCN primary screen, SNCA 5' untranslated region. alpha-synuclein 5'UTR reporter, inhibitor activity. 0.82% of 300,000 active. inhibition, % (tested at 7.5 µM); in the data active means inhibition above about 60%;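 further: H4 neuroglioblastoma cells stably carrying SNCA 5'UTR luciferase fusion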
Shn3 3UTR inh = reduction of Shn3 3'UTR firefly luciferase signal, primary screen, Schnurri-3 inhibitor project, cell-based, Clone20 osteoblasts, set 2; inhibition, % at 12.5 µM; Clone20 osteoblast Shn3 3'UTR firefly luciferase, 24 h; 0.52% of 360,000 active; AID 588674, 2011;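 active means mean inhibition of at least 75% with every replicate also reaching 75%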
Jurkat NFkB conf = PMA/ionomycin-induced NF-kB reporter inhibitors, Jurkat retest, confirmation, T-cell NF-kB inhibitor project, cell-based, luminescence, single concentration. shares compounds with Jurkat NFkB inh. Jurkat NF-kB luciferase, 16 h. inhibition, % at 4 µM. 27% of 2,700 active. AID 435020, 2010;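 active means inhibition reaching about 45% at 4 µM in either replicate, limit read from the data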
Each line names hits and unclear results; the compound was inactive in the other large screens (follow-up assays come after a bar, where shown).

Clc1ccc(OCc2nc(-c3ccccn3)no2)c(Br)c1	none | Jurkat NFkB conf inactive
Cn1nc(-c2ccc(C(=O)NC3CCCCC3)cc2)c2ccccc2c1=O	none (no result: TAG inh)
O=C(NC1CCCCC1)C1CC(=O)N(c2ccc(Cl)cc2)C1 (stereo not drawn)	none
COc1ccc(C(=O)Nc2ccc3[nH]ccc3c2)cc1OC	none
NNC(=O)COc1ccccc1F	Jurkat NFkB inh 96 | Jurkat NFkB conf inactive
COc1ccc(N2CC(C(=O)Nc3ccccc3N3CCCC3)CC2=O)c(OC)c1 (stereo not drawn)	Jurkat NFkB inh 58 | Jurkat NFkB conf inactive
O=C(CN(Cc1ccco1)C(=O)c1ccc(Cl)cc1)Nc1c(Cl)cc(Cl)cc1Cl	none (no result: TAG inh)
Cc1csc(NC(=O)/C=C/c2ccco2)n1	none (no result: TAG inh)
N/C(=N\OC(=O)c1cccc(F)c1)c1ccccn1	none (no result: TAG inh)
Cc1ccc(N/C=C(/C#N)c2ccsc2)cc1C	none (no result: TAG inh) | Jurkat NFkB conf inactive
Cc1ccccc1C(=O)Nc1scc(-c2ccc(Br)cc2)c1C(=O)O	none
C[C@@H]1CN([C@@H](C)CO)C(=O)c2cc(NS(C)(=O)=O)ccc2O[C@@H]1CN(C)Cc1ccc(C(F)(F)F)cc1	none (no result: 697 NFkB inh, Jurkat NFkB inh, aSyn 5UTR inh)
O=C(Nc1ccc(S(=O)(=O)N2CCCC2)cc1)c1ccc(CN2CCOCC2)cc1	none
Cc1ccc(C(=O)N2CCN(c3ccccc3Cl)CC2)cc1[N+](=O)[O-]	none
COc1ccc(-c2noc(CCC(=O)O)n2)cc1	none (no result: TAG inh)
O=C(Nc1cnc2sccn2c1=O)c1ccc(Cl)cc1Cl	none (no result: TAG inh) | Jurkat NFkB conf inactive
CCOC(=O)C1CCCN(C(=S)NC2CCCC2)C1 (stereo not drawn)	none
COc1ccc2c(c1)CCc1c(C(=O)NC3CCCCC3)noc1-2	none (no result: TAG inh) | Jurkat NFkB conf inactive
Cc1sc2ncnc(NCC3(N4CCOCC4)CCCCC3)c2c1C	none
CCN1CCN(c2ccc(S(=O)(=O)N3CCCCC3)cc2NC(=O)/C=C/c2ccc([N+](=O)[O-])cc2)CC1	Jurkat NFkB inh 52 | Jurkat NFkB conf inactive
O=C(NCc1cccnc1)c1ccc(S(=O)(=O)N2CCCCC2)cc1	none (no result: TAG inh)
O=C(Nc1cccc(S(=O)(=O)N2CCCC2)c1)c1ccc(Cl)nc1	Jurkat NFkB inh 63 (no result: aSyn 5UTR inh) | Jurkat NFkB conf inactive
CCOC(=O)CSc1nc2cc(C)ccc2cc1C#N	none | Jurkat NFkB conf inactive
N#C/C(=N\Nc1ccc(Cl)cc1)C(=N)N1CCCCC1	none | Jurkat NFkB conf inactive
CN(NS(=O)(=O)c1ccc([N+](=O)[O-])cc1)c1ccccc1	none (no result: 697 NFkB inh, Gli-Sufu block, Jurkat NFkB inh, aSyn 5UTR inh)
Clc1ccc(-n2nnc(-c3cccnc3Cl)n2)cn1	none
Clc1ccc(Cn2ncc3c(NCc4ccccc4)ncnc32)c(Cl)c1	Jurkat NFkB inh 65 (no result: Gli-Sufu block, TAG inh, Shn3 3UTR inh) | Jurkat NFkB conf inactive
c1ccc(-c2nc(-c3ccncc3)no2)cc1	none
Cc1cc2c(cc1C)C(c1cc(Br)ccc1F)CC(=O)N2 (stereo not drawn)	Jurkat NFkB inh 57, aSyn 5UTR inh 65 | Jurkat NFkB conf inactive
CC(C)(C)c1ccc(C(=O)NCCc2ccccc2)cc1	none (no result: Gli-Sufu block, TAG inh) | Jurkat NFkB conf inactive
Cc1ccc(S(=O)(=O)N2CCN(C(=O)COC(=O)CCc3ccccc3)CC2)c(C)c1	none (no result: aSyn 5UTR inh)
COc1ccc(N(C(=O)c2ccccc2C)S(=O)(=O)c2cccs2)cc1	Jurkat NFkB inh 66 (no result: TAG inh) | Jurkat NFkB conf inactive
CCOc1ccc(NC(=O)c2cc3c(C)nc4ccccc4c3o2)cc1	Jurkat NFkB inh 60 | Jurkat NFkB conf inactive
Cc1ccc(/C=N/Nc2cccc(C(=O)O)c2)s1	none (no result: TAG inh)
Cc1ccc2nc(NC(=O)/C=C/c3ccc4c(c3)OCO4)sc2c1	none (no result: TAG inh)
CCn1c(O)c(/C=C2\C=Nc3ccccc32)sc1=Nc1ccc(C)cc1	Jurkat NFkB inh 62 (no result: TAG inh) | Jurkat NFkB conf inactive
Brc1ccc2nc(-c3c[nH]c4ccccc34)cn2c1	none | Jurkat NFkB conf inactive
COc1ccc(C)cc1NC(=S)N1CCN(c2ncccn2)CC1	none (no result: aSyn 5UTR inh)
Nc1cc(OCC(F)(F)F)cc([N+](=O)[O-])c1	none (no result: TAG inh)
CCCCn1c(=O)[nH]c(=O)c2c1nc(CN1C(=O)c3ccccc3S1(=O)=O)n2CCC	none (no result: TAG inh)
CCOc1ccc(S(=O)(=O)NCc2ccccn2)cc1NC(=O)c1ccccc1F	Jurkat NFkB inh 54, aSyn 5UTR inh 76 (no result: TAG inh) | Jurkat NFkB conf inactive
Fc1ccc(C2=Nn3c(Cc4ccccc4)nnc3SC2)cc1	none (no result: TAG inh)
O=C(Nc1ccc(N2CCCCC2)cc1)c1ccc([N+](=O)[O-])o1	none (no result: TAG inh)
NC(=S)Nc1ccc(Cl)c(Cl)c1	none
CCc1ccc(CN2CCC(Oc3ccc(C(=O)N4CCCC4)cc3)CC2)cc1	none
Cc1cccc(C)c1NS(=O)(=O)c1ccc(-c2cnc(C3CC3)o2)cc1	Gli-Sufu block 57, Jurkat NFkB inh 59, aSyn 5UTR inh 103 (no result: TAG inh) | Jurkat NFkB conf 64
COc1ccc(/C=N/NC(=O)c2[nH]c3ccc(Br)cc3c2-c2ccccc2)cc1	Jurkat NFkB inh 84, aSyn 5UTR inh 80 | Jurkat NFkB conf 61
CN1CCC(=O)N([C@H](CC#N)c2ccccc2)CC1	none
Cc1cccc(NC(=O)c2snc3c(=O)[nH]cnc23)c1	none (no result: Gli-Sufu block, TAG inh, aSyn 5UTR inh, Shn3 3UTR inh)
CC(C)COc1ccc(/C(=N/O)c2ccccc2)cc1	none (no result: TAG inh)
CCOC(=O)c1cc(Cl)c2c(ccc3ccccc32)n1	none (no result: 697 NFkB inh, Gli-Sufu block, Jurkat NFkB inh, aSyn 5UTR inh)
O=[N+]([O-])c1cc(S(=O)(=O)N2CCCC2)ccc1NCCCN1CCOCC1	none
COc1cccc(CN2CCN(S(=O)(=O)c3ccc(Br)cc3)CC2)c1	none (no result: TAG inh)
O=C(NCCc1ccccc1)C(=O)NCC1CCCN1S(=O)(=O)c1ccccc1 (stereo not drawn)	Jurkat NFkB inh 56 | Jurkat NFkB conf inactive
O=S(=O)(Nc1ccc2c(c1)OCO2)c1ccccc1	none (no result: TAG inh)
O=C(Oc1ccc(Cl)c(Cl)c1)C1=CC=CN2CCS(=O)(=O)N=C12	none (no result: aSyn 5UTR inh)
C/C(=N\OCc1cccc(C(=O)O)c1)c1ccc(Cl)cc1	Jurkat NFkB inh 62, aSyn 5UTR inh 104 | Jurkat NFkB conf inactive
CCN(C(=O)COC(=O)c1cc(OC)ccc1Br)C1CCS(=O)(=O)C1 (stereo not drawn)	none (no result: aSyn 5UTR inh)
Cc1ccc(C(=O)NCCOc2cccc(C)c2)cc1	none
COc1ccccc1NC1=CC(=O)CC(c2ccccc2)C1 (stereo not drawn)	Jurkat NFkB inh 52 (no result: TAG inh) | Jurkat NFkB conf inactive
CCOC(=O)c1[nH]c(C)c(C(=O)Nc2cc(Cl)ccc2C)c1C	Jurkat NFkB inh 69 (no result: TAG inh) | Jurkat NFkB conf 56
C/C(=N\Nc1cccc2cccnc12)c1ccc[nH]1	none | Jurkat NFkB conf inactive
